Source: PubChem BioAssay
KKLEB cytotox: counter-screen for CF NF-kB inhibitors: cytotoxicity; KKLEB CF airway cells viability, ATPlite luminescence, overnight; stronger effect = lower value; cells stimulated with P. aeruginosa culture filtrate; activity change (cytotoxicity), % at 5 µM; hit rate 0.36% among 360,000; AID 602141;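 active = corrected activity change at or below -50% at 5 µM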
ABHD5-PLIN5 inh: blocks binding of human ABHD5 to perilipin-5; Q00G26+Q8WTS1; Split G. princeps luciferase complementation, luminescence, 4 h; inhibition, % at 4 µM; hit rate 0.78% among 360,000;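 active = inhibition above the mean inhibition across every tested compound plus 3 SD, cut at about 22% in these data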
Target sequence (Q00G26 whole entry, looked up): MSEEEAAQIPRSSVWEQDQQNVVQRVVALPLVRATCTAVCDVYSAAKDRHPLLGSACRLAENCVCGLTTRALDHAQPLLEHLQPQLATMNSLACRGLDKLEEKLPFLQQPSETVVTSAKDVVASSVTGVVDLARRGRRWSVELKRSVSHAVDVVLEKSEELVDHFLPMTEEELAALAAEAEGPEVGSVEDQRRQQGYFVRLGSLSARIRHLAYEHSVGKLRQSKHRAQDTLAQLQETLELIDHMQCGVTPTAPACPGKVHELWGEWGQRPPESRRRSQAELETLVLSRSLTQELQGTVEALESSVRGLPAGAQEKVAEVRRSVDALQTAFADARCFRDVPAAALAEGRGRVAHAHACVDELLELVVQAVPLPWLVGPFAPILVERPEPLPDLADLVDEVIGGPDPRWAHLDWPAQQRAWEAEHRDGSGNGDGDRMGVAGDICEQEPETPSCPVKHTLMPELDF
Target sequence (Q8WTS1 whole entry, looked up): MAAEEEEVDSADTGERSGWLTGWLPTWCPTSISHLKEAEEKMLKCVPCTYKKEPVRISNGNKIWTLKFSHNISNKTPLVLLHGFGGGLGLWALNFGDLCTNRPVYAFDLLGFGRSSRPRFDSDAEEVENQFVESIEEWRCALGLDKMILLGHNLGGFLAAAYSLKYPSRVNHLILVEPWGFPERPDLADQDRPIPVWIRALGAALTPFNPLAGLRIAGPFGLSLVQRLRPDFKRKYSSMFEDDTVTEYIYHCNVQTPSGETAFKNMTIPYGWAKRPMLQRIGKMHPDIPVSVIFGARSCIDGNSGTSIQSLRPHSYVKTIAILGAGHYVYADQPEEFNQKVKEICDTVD
CF NFkB inh: inhibitors of cystic fibrosis induced NF-kB; inhibition, % at 5 µM; KKLEB NF-kB-GFP reporter, PAF-induced, GFP fluorescence overnight; hit rate 0.86% among 360,000;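 active = at least 50% inhibition at 5 µM, scaled per plate between neutral and stimulator controls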;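 also: PAF is a Pseudomonas aeruginosa culture filtrate used as stimulus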
MITF TRPM1 inh: reduces MITF-dependent TRPM1 promoter luciferase signal | SK-MEL-5 TRPM1 promoter luciferase, 24 h | inhibition, % at 12.5 µM | hit rate 0.83% among 330,000;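 active = mean inhibition across replicates of 60% or more, whatever share of single replicates reaches that level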
HIF-2a inh: inhibitors of HIF-2a; 786-0 RCC cells HIF-2a reporter, luciferase luminescence, overnight; inhibition, % at 18.8 µM; hit rate 0.72% among 360,000;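 active = inhibition of the luminescence signal of 40% or more relative to plate controls, in a single-dose primary screen at 18.75 µM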
Peg3 promoter: inhibitors of Peg3 promoter. hit rate 1.7% among 360,000. HeLa PEG-Prom luciferase reporter, luminescence, overnight. inhibition, % at 20 µM;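 active = inhibition of at least 50% at 20 µM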
Mdm2 MdmX conf: confirmation of inhibitors of human Mdm2/MdmX interaction, set 2; shares compounds with HIF-2a inh; SaOS-2 split-luciferase Mdm2/MdmX complementation, luminescence; inhibition, % at 8 µM; hit rate 99% among 740;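 active = mean inhibition of the luminescence signal across two replicates at or above 26 percent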
HIF-2a conf: confirmation of HIF-2a inhibitors | shares compounds with HIF-2a inh | 786-0 RCC cells, HIF-2a luciferase reporter luminescence, overnight | inhibition, % at 18.8 µM | hit rate 56% among 1,800;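 active = mean inhibition across four replicates of at least 40 percent at the single tested concentration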
HIF-1a counter: HIF-1a inhibition counter-screen for HIF-2a hits. shares compounds with HIF-2a inh. MiaPaCa-2 HIF-1a luciferase reporter, desferoxamine, overnight. inhibition, % at 18.8 µM. hit rate 72% among 1,800. AID 651589;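 active = mean inhibition of the reporter signal across four replicates at the single tested dose of 50% or more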
Large screens that a line does not name were inactive (follow-up assays come after a bar, where shown). Most compounds without a hit are left out; they make up all but 3.1% or so of the library.

CCC(C(=O)NCc1ccccc1)n1c(CSCCOc2ccccc2)nc2ccccc21 (stereo not given)	HIF-2a inh 64 (no result: KKLEB cytotox, CF NFkB inh, MITF TRPM1 inh, Peg3 promoter) | HIF-2a conf 74 | HIF-1a counter 77
CCOC(=O)c1c(SCCN2CCCC2)n(-c2ccccc2)c(=S)n(-c2ccccc2)c1=O	ABHD5-PLIN5 inh 22, MITF TRPM1 inh 96, HIF-2a inh 78, Peg3 promoter 100 | HIF-2a conf 93 | HIF-1a counter 102
Cc1ccccc1N(C(=O)c1snc(C(N)=O)c1N)C(C(=O)NC1CCCCC1)c1ccc(O)cc1 (stereo not given)	HIF-2a inh 42 | HIF-2a conf inactive | HIF-1a counter 86
COC(=O)[C@]12CCCCC=C1N(Cc1cccc3ccccc13)C(=O)[C@H](CC(=O)NCCCCc1ccccc1)C2	none (no result: KKLEB cytotox, CF NFkB inh, MITF TRPM1 inh, Peg3 promoter)
COc1ccc(CNC(=O)C(c2ccco2)N(C(=O)CNS(=O)(=O)c2ccccc2)c2ccccc2C)cc1 (stereo not given)	none
COCCn1c(C)cc(C2=NNC(=Nc3ccccc3F)SC2)c1C	MITF TRPM1 inh 67, HIF-2a inh 78 | Mdm2 MdmX conf 80 | HIF-2a conf inactive | HIF-1a counter 71
CC(C)n1cnc2c(NCc3ccccc3)cc(N[C@H](C)CO)cc21	MITF TRPM1 inh 73, Peg3 promoter 67 | Mdm2 MdmX conf 89
COc1ccc2nc(N)sc2c1	none
CCOc1ccc(CN2CCNC(=O)C2CC(=O)NCCN2CCOC2=O)cc1 (stereo not given)	none
COc1ccc(CC(=O)Nc2ccc(-c3nnc(-c4ccccc4)o3)cc2)cc1OC	none
COC(=O)c1ccc2c(=O)n(CCCCCC(=O)O)c(=O)[nH]c2c1	none
O=[N+]([O-])c1ccc(Oc2cccc3cccnc23)c([N+](=O)[O-])c1	HIF-2a inh 41 | HIF-2a conf inactive | HIF-1a counter inactive
C=C1C(=O)OC2C1C(OC(=O)C(C)=CC)CC(=C)C1C(O)C3OC3(C)C21O (stereo not given)	none
C=CS(=O)(=O)N(Cc1ccccc1Br)[C@H](CO)CC(C)C	HIF-2a inh 41, Peg3 promoter 56 | HIF-2a conf inactive | HIF-1a counter inactive
CC(C)(C)c1ccc(/C=C(\c2nc3ccccc3[nH]2)S(=O)(=O)c2ccccc2)cc1	KKLEB cytotox -70, ABHD5-PLIN5 inh 43, CF NFkB inh 94, MITF TRPM1 inh 91, HIF-2a inh 95, Peg3 promoter 104 | Mdm2 MdmX conf 103 | HIF-2a conf 97 | HIF-1a counter 108
COc1ccc(C(=O)N2CCCc3ccccc32)cc1OC	none
CCn1c(C)cc(C(=O)CN2C(=O)c3ccccc3S2(=O)=O)c1C	MITF TRPM1 inh 68, HIF-2a inh 73, Peg3 promoter 80 | HIF-2a conf 88 | HIF-1a counter 77
COCCn1c(-c2ccc(OC)cc2)cnc1SCC(=O)Nc1cc(C)on1	none
O=c1c2ccccc2sn1-c1ccc(S(=O)(=O)N2CCCC2)cc1	none
CC1Cc2ccccc2N1S(=O)(=O)c1cccc(C(=O)N2CCN(c3ncccn3)CC2)c1 (stereo not given)	none | Mdm2 MdmX conf 100
COc1ccc(/C=C2\N=C(SC)N(c3ccccc3OC)C2=O)cc1	none | Mdm2 MdmX conf 100
CC(O)C(=O)N/N=C/c1cccc2ccccc12 (stereo not given)	none
COc1ccc(C(C(=O)NC2CCCC2)n2c(CSCCOc3ccccc3)nc3ccccc32)cc1 (stereo not given)	HIF-2a inh 43 (no result: KKLEB cytotox, CF NFkB inh, MITF TRPM1 inh, Peg3 promoter) | HIF-2a conf 74 | HIF-1a counter 63
O=C(CCN1C(=O)/C(=C/c2ccccc2)SC1=S)NCCc1ccc(O)cc1	Peg3 promoter 95 | Mdm2 MdmX conf 102
Cc1c(CCC(=O)N2CCC(C(=O)O)(c3ccccc3)CC2)c(=O)oc2cc3oc4c(c3cc12)CCCC4	HIF-2a inh 63 | HIF-2a conf 78 | HIF-1a counter inactive
O=c1c(Cl)c(Cl)cnn1-c1ccccc1	KKLEB cytotox -81, CF NFkB inh 97, MITF TRPM1 inh 88, HIF-2a inh 94, Peg3 promoter 115 | HIF-2a conf 98 | HIF-1a counter 104
Cc1csc(NC(=O)c2cc3c(s2)CCCC3)n1	none
O=C(CN1C(=O)c2ccccc2S1(=O)=O)c1ccccc1Cl	MITF TRPM1 inh 78, HIF-2a inh 48 | HIF-2a conf 75 | HIF-1a counter 68
O=C(Nc1cccnc1)c1cc(S(=O)(=O)N2CCOCC2)ccc1Br	none
O=C(Nc1ccc2c(c1)OCO2)Nc1ccc2c(c1)OCO2	none
O=C(CN(C1CCCCC1)S(=O)(=O)c1ccccc1)NCC1CCCO1 (stereo not given)	none
C[C@H](NC(=O)C1CC(=O)N(c2ccc3c(c2)OCCO3)C1)C(=O)NCc1ccco1 (stereo not given in full)	none
CCN(CC)CCCCN1c2ccccc2Sc2ccccc21	none
COCCNC(=O)c1cccc(OC2CCN(Cc3ccccc3C)CC2)c1	none
CC(=O)Nc1nc(-c2ccc3c(c2)CC(C)N3C(=O)C2CC2)c(C)s1 (stereo not given)	none | Mdm2 MdmX conf 99
Cc1[nH]c2ccccc2c1C(=O)CN1C(=O)NC2(CC(C)CC(C)(C)C2)C1=O (stereo not given)	HIF-2a inh 45 | HIF-2a conf inactive | HIF-1a counter 62
O=C(N/N=C/c1c[nH]c2ccccc12)c1[nH]c2ccc(Br)cc2c1-c1ccccc1	MITF TRPM1 inh inconclusive
CC(C)NC(=O)NC(=O)COC(=O)c1cc[n+]([O-])cc1	none
CC(=NNC(=S)Nc1ccccc1)c1ccccn1	HIF-2a inh 71 (no result: MITF TRPM1 inh) | HIF-2a conf inactive | HIF-1a counter inactive
O=C(NCc1cc(C(F)(F)F)ccc1Cl)c1cccc2c1C(=O)c1ccc(N3CCC(N4CCCCC4)CC3)cc1S2(=O)=O	HIF-2a inh 92, Peg3 promoter 99 (no result: MITF TRPM1 inh) | HIF-2a conf inactive | HIF-1a counter 100
COc1ccc(C(=O)Nc2ccc(Oc3ncnc4sc(-c5ccccc5)cc34)cc2)cc1OC	none
CCc1ccc(NC(=O)COc2ccc(/C=C(/C#N)c3nc4ccccc4[nH]3)cc2OC)cc1	Peg3 promoter 57 | Mdm2 MdmX conf 89
CCOC(=O)Cc1csc(NC(=S)NC(=O)c2ccc([N+](=O)[O-])cc2)n1	HIF-2a inh 63 | HIF-2a conf 71 | HIF-1a counter inactive
